Most compounds without a hit are left out; they make up all but 19% or so of the library.
TDP1 cell noCPT = qHTS for Inhibitors of human tyrosyl-DNA phosphodiesterase 1 (TDP1): qHTS in cells in absence of CPT. DT40 Tdp1-/- hTDP1 cells, no CPT, ATP luminescence, 48 h. Potency, µM (doses to about 46.2 µM), actives largely listed as inhibitors. actives 15% (n = 420,000). AID 686978, 2013; further: nearly all actives have a fitted effect of over 55% in size
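Chicken DT40 Tdp1-/- cells stably complemented with human TDP1 were seeded at 400 cells/well with DMSO in place of 20 nM camptothecin. After compound pinning, cells grew at least 48 hr at 37 °C; viability read by CellTiter-Glo luminescence.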
IL1B secr inh = inflammasome signaling inhibition, IL-1 beta readout; actives 4.7% (n = 360,000); AID 743279; THP-1 LPS/ATP IL-1B secretion, AlphaLISA, 16 h; stronger effect = lower value; activity change, % at 57.5 µM; in the data active means activity change below about -50%; inconclusive means mostly about -30% to -49%
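THP-1 cells pretreated 1 hr with compounds (up to 57.5 uM final), then stimulated with LPS (250 ng/mL final) plus ATP (1.25 mM final); secreted IL-1B measured by AlphaLISA after 16 hr, decreased signal indicating inhibition.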
HT1080NT lethal = kills 2HG-producing HT-1080-NT fibrosarcoma cells | HT-1080-NT fibrosarcoma viability, CellTiter-Glo ATP luminescence, 48 h | AID 686970 | actives 1.6% (n = 360,000) | Potency, µM (highest dose often 46.1 µM), actives largely listed as cytotoxic;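 further: NT is the 2HG producing partner of a matched IDH1 knockdown line; nearly all actives have a fitted effect of over 55% in size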
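Toxicity toward the 2HG-producing NT line was scored as %Activity, normalised to DMSO and no-cell wells, from CellTiter-Glo luminescence after 48 hours' treatment.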
HT1080 IDH1KD tx = kills HT-1080 cells with IDH1 knockdown | HT-1080 IDH1 knockdown viability, ATP luminescence, 48 h | Potency, µM (top dose mostly 46.1 µM), most hits filed as cytotoxic | actives 2% (n = 360,000) | AID 686971
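IDH1KD HT-1080 cells, 750/well, RPMI + 5% FBS; compound pinned after 2 h settling; 48 h, 37 °C; CellTiter-Glo luminescence; % activity normalised to DMSO and no-cell wells; curves fitted, classed by r2 and efficacy.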
TDP1 cell CPT = growth inhibition of DT40 Tdp1-/-;hTDP1 cells with camptothecin (screen for TDP1 inhibitors). Potency, µM (doses to about 46.2 µM), hits mostly inhibitors. AID 686979. actives 12% (n = 420,000). chicken DT40 Tdp1-/-;hTDP1 cells + 20 nM CPT, ATP luminescence, 48 h; further: nearly all actives have a fitted effect of over 55% in size
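Chicken DT40 Tdp1-/- cells complemented with human TDP1, 400 cells/well, exposed to compounds plus 20 nM camptothecin for at least 48 h at 37 C; viability read as ATP content by CellTiter-Glo luminescence.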
A number is an active result; i = inactive; ? = inconclusive; nt = no result shown; [ ] = dose if it differs, or a comment. Unless noted, the call rests on the fitted dose curve; in most records, active means well fitted curve in the direction sought with a large enough effect; inconclusive means small, poorly fitted or top-dose-only effect, or another doubt; inactive means no such curve, though single readings can be large; an effect the other way counts as inactive or inconclusive.

SMILES | TDP1 cell noCPT | IL1B secr inh | HT1080NT lethal | HT1080 IDH1KD tx | TDP1 cell CPT
CCOC(=O)CSc1nc2sc3c(c2c(=O)n1CC)CC(C)(C)OC3 | i | i | i | i | i
Fc1ccc(-c2nc3c4ccccc4ccn3c2Cc2ccsc2)cc1 | 15µM | i | i | i | 15µM
O=[N+]([O-])c1nn(-c2ccc3c(c2)OCCO3)n(O)c1=NC1CCCC1 | ? | ? | i | i | 18µM
O=C(NCC(c1cccnc1)N1CCOCC1)C(=O)Nc1ccc(F)cc1 (stereo not drawn) | i | nt | nt | nt | i
CSCCC(C(=O)Nc1c(C)cccc1C)N1CCC(Cc2ccccc2)CC1 (stereo not drawn) | 18µM | i | ? | ? | 16µM
COc1cc(C(C(=O)NC2CCCC2)N(CCO)C(=O)Cn2nnc(-c3ccc(C)o3)n2)ccc1O (stereo not drawn) | i | i | i | i | i
COc1ccc(Cn2c(=O)[nH]c3cc(C(=O)Nc4ccccc4C)ccc32)cc1 | i | i | i | i | i
Cc1ccc2c(c1)NC(c1cccs1)C1=C(CC(C)(C)CC1=O)N2 (stereo not drawn) | i | i | i | i | i
CCc1nc2ccc(C(=O)N(CC)CCN(C)C)cn2c1N(CC)CCOC | i | i | i | i | i
COCCNC(=O)c1ccc(CN2CCOCC2)cc1 | i | i | i | i[9.24 µM] | i
Cc1ccccc1C(=O)Nc1ccc(Br)cn1 | 20.6µM | i | ? | i[9.24 µM] | 9.2µM
COCCn1c(=NC(=O)CCS(=O)(=O)c2ccccc2)sc2c(OC)ccc(OC)c21 | ? | i | i | i | ?
CCn1cc(/C=C/C(=O)Nc2c(C)nn(Cc3ccccc3)c2C)cn1 | 9.2µM | i | i | i | ?
Nc1nc(Nc2ccccc2)nc(NCc2ccccc2)c1[N+](=O)[O-] | ? | -68.6 | ? | 16.4µM | ?
O=C(COC(=O)COc1ccc(Cl)cc1)NC1CCCC1 | i | i | i | i | i
O=C(CNc1cccc2ccccc12)N/N=C/c1ccc([N+](=O)[O-])o1 | 4.1µM | i | ? | ? | 6.5µM
CC(C)Cn1c(SCC(=O)N2CCCc3ccccc32)nc2ccccc2c1=O | 18.4µM | -65.6 | i | i | 16.4µM
COc1ccc(CCNC(=O)CCc2c(C)nc3nc(C)nn3c2C)cc1OC | i | nt | nt | nt | i
Brc1cccc(-c2nn(-c3ccccc3)c3c2cnc2cc4c(cc23)OCO4)c1 | i | nt | nt | nt | i
O=C(N/N=C/c1cccc([N+](=O)[O-])c1)c1cnccn1 | i | i | i | i | i
CCN(CC)CCn1c2c(c(SCC(=O)Nc3nccs3)nc1=O)CCCC2 | i | i | i | i | i
CCn1c(SCC(=O)Nc2ccc(N(C)C)cc2)nnc1-c1cccc(C)c1 | i | i | i | i | i
CC(=O)NC(c1ccc(F)c(F)c1)c1nc(-c2ccccc2)cs1 (stereo not drawn) | ? | i | i | i | ?
O=C(CSCc1c(Cl)cccc1Cl)Nc1ccc2c(c1)OCO2 | 18.4µM | i | i | i | ?
Cc1ccc2[nH]c3c(c2c1)CN(C(=O)CN1CCCc2ccccc21)CC3 | ? | i | ? | 23.1µM | 23.1µM
SMILES | TDP1 cell noCPT | IL1B secr inh | HT1080NT lethal | HT1080 IDH1KD tx | TDP1 cell CPT
O=c1oc2ccccc2cc1-c1cn2ccccc2n1 | ? | i | 26µM | 23µM | ?
CCCC1C(=O)Nc2ccccc2N1C(=O)c1ccc(C(C)(C)C)cc1 (stereo not drawn) | 20.6µM | -82.1 | 9.2µM | ? | ?
Cc1ccc(-c2nc3ccccc3s2)cc1NC(=S)NC(=O)/C=C/c1ccco1 | 13µM | i | ? | ? | ?
COc1ccc(NC(=O)c2c(C)oc3ccc(O)c(CN4CCOCC4)c23)cc1 | i | nt | nt | nt | i
CC1C/C(=N/Nc2nc3ccccc3[nH]2)CC(C)(C)C1 (stereo not drawn) | ? | i | i | i | 20.6µM
CC(C)OCCCn1c(SCC(=O)N2CCc3ccccc32)nc2ccccc2c1=O | 11.6µM | i | i | ? | ?
Clc1ccc2nc(-c3ccc(Br)o3)c(Nc3ccc4c(c3)OCCO4)n2c1 | ? | nt | nt | nt | 21µM
Cc1ccc(C(=O)N/C(=C\c2ccc(-c3ccc(Br)cc3)o2)C(=O)NCCCN(C)C)cc1 | 3.26µM | -77.2 | ? | 23.1µM | 4.61µM
Cc1nn(C)c(C)c1S(=O)(=O)N1CCCC(C(=O)NCC2COc3ccccc3O2)C1 (stereo not drawn) | ? | i | i | i | ?
COc1cccc(CN2CCC(C(=O)NC(C)c3cccc4ccccc34)CC2)c1 (stereo not drawn) | 16.4µM | ? | ? | ? | 23.1µM
COC(=O)/C(C#N)=C/c1ccc(-c2ccc(S(N)(=O)=O)cc2)o1 | i | -74.2 | i | i | i
CN(C)CCCN(C(=O)c1ccc(Br)s1)c1nc2cc3c(cc2s1)OCO3 | 15µM | -101 | ? | ? | 9.2µM
CS(=O)(=O)N(CC(=O)Nc1ccccc1C(=O)NCc1ccco1)c1ccc2c(c1)OCCO2 | ? | i | i[9.24 µM] | ? | 18.4µM
CCOC(=O)Cn1cc(C(=O)c2ccco2)c2ccccc21 | ? | i | i | i | i
c1ccc2c(N3CCOCC3)nc(-c3ccoc3)nc2c1 | i | nt | nt | nt | ?
Cc1ccc(S(=O)(=O)CCc2nnc(NC(=O)COc3cccc(C)c3)s2)cc1 | ? | i | i | i | ?
COc1cccc(CNC(=O)[C@@H]2CCCN2C(=O)[C@@H]2CCCN2S(=O)(=O)c2ccc(OC)c(C)c2)c1 | ? | i | i | i | ?
Cc1nc(-c2ccc(S(=O)(=O)NCc3ccc(OC(C)C)cc3)cc2)co1 | 25.9µM | nt | nt | nt | ?
O=C(/C=C/c1ccccc1[N+](=O)[O-])c1ccccc1Br | 8.2µM | -103.5 | ? | 20.6µM | 20.6µM
Cc1cccc(-c2cc3c(N=O)c4ccccc4c-3n[nH]2)c1 | ? | i | i | i | ?
CN(C)S(=O)(=O)c1ccc(NC(=O)Cc2ccc(S(=O)(=O)N3CCOCC3)s2)cc1 | i | i | i | i | i
COc1ccc(F)c(CN2CCOc3ccc(CN4CCCCC4CO)cc3C2)c1 (stereo not drawn) | i | nt | nt | nt | i[9.04 µM]
COc1ccc(-c2cn3cc(C)ccc3n2)cc1OC | ? | i | i | i | i
COc1ccccc1N1CCN(CC(=O)Nc2c(C)n(C)n(-c3ccccc3)c2=O)CC1 | i | i | i | i | i
CC(=O)NCCNc1ncnc2ccc(-c3ccc(C(=O)N(C)C)cc3)cc12 | i | nt | nt | nt | i
NC(N)=Nc1nc2cc([N+](=O)[O-])ccc2o1 | 10µM | ? | i | i | 10µM
CCc1cc(C(=O)Nc2ccc(S(=O)(=O)NC3=NCCCCC3)cc2)sc1C | ? | ? | i | i | ?
CN1CCN(S(=O)(=O)c2ccc(N(C)Cc3ccc(C(F)(F)F)cc3)c([N+](=O)[O-])c2)CC1 | 13µM | -85 | ? | ? | 10µM
CCc1nnc(NC(=O)CSc2nc3[nH]c(=O)cc(O)c3s2)s1 | 6.5µM | i | i | i | 6.5µM
O=C(Nc1ccc(N=Nc2ccccc2)c(NC(=O)C2CCCO2)c1)C1CCCO1 (stereo not drawn) | 20.6µM | -83.2 | ? | ? | 8.2µM
